Reference: article PMC4336329 (PLoS ONE, 2015)
Hit rate of the full screen: of about 310,000 compounds, about 14,000 (4.5%) showed an effect of 50% or more. Effects have a minus sign here. The entries come from a sample that favours strong results as a whole.

Biological target: human ether-à-go-go-related gene (hERG) potassium channel (human, UniProt Q12809)
Experiment: primary screen, population patch clamp on CHO cells stably expressing hERG; higher = less effect of the substance
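Also: peak tail current of the secondary pulse compared with the same well before compound.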

Sequence of human ether-à-go-go-related gene (hERG) potassium channel (Q12809 whole entry, looked up): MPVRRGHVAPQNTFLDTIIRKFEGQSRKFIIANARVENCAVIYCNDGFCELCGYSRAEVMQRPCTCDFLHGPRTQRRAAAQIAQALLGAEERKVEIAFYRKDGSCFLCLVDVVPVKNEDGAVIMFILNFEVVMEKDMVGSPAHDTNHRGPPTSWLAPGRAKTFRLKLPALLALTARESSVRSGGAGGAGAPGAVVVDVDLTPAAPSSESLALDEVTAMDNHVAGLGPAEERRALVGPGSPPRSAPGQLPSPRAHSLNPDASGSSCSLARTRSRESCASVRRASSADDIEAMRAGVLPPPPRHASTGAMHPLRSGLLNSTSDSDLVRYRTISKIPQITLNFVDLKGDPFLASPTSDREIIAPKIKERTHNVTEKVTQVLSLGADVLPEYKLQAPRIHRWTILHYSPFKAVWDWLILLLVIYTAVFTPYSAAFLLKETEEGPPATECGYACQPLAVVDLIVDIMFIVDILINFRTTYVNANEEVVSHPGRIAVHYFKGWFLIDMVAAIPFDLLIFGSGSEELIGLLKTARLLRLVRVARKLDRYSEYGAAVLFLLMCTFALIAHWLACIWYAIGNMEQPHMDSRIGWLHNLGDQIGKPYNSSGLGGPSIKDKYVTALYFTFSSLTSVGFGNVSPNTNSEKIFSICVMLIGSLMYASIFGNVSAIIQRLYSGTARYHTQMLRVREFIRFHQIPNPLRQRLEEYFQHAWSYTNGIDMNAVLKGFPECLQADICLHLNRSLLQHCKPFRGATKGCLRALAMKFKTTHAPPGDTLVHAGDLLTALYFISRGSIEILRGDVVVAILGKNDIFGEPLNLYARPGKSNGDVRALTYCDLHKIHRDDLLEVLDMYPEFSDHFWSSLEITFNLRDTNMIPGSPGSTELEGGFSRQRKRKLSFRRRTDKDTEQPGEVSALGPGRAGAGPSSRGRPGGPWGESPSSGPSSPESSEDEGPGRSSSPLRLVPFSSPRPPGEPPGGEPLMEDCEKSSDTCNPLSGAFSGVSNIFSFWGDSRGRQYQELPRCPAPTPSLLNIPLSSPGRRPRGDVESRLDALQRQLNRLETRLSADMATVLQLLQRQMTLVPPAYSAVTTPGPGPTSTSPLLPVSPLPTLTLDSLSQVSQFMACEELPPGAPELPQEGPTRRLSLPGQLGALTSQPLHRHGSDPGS

Compound	hERG current change (%, negative = inhibition) at 10uM
CC(OC(=O)c1cccc([N+](=O)[O-])c1)C(=O)NCc1ccc2c(c1)OCO2 (stereo not drawn)	-11.4%
O=C1C2ON(c3ccccc3)C(c3cccnc3)C2C(=O)N1c1ccccc1 (stereo not drawn)	18.1%
CNC(=O)NC(=O)COC(=O)c1n[nH]c2ccccc12	16.5%
Cc1c(O)ccc2cc(S(=O)(=O)c3ccccc3)c(=O)oc12	13.8%
COc1ccc(CC(=O)Nc2c(C(=O)N3CCN(c4ncccn4)CC3)oc3ccccc23)cc1	-63.7%
Cc1c(C(=O)N2CCN(c3ccccc3)CC2)oc2c(Cl)cccc12	4.82%
CC(=O)Nc1nc(N)n(-c2ccccc2)n1	3.2%
CCOC(=O)CN1C(=O)/C(=C2\SC(=S)N(NC(=O)c3cccnc3)C2=O)c2ccccc21	11.5%
Cl.OC(COc1c(F)cc(Br)cc1F)CN1CCN(c2ccc(F)cc2)CC1 (stereo not drawn)	-25.7%
Cc1cc2nc(-c3ccc4c(c3)CCC4)ccn2n1	-2.72%
CC(C)(C)OC(=O)N1CCC(c2c(C(=O)N3CCN(C(=O)c4ccco4)CC3)cnn2-c2ccc(F)cc2F)CC1	-19.6%
O=C1CCC(CCC(=O)N2CCCC(C(=O)c3ccc4c5c(cccc35)CC4)C2)=NN1 (stereo not drawn)	-54.4%
COc1cc(Cl)c(C)cc1NC(=O)c1ccccc1NC(=O)CN1CCOCC1	-58.7%
Cc1cccc(NCC(=O)N/N=C\c2cccc(Oc3ccccc3)c2)c1	20.1%
COc1ccc2c(c1)-c1c(ssc1=S)C(C)(C)N2S(=O)(=O)c1ccc(C)cc1	2.55%
CCOc1ccc(C(=O)N2CCN(c3ccccc3)CC2)cc1	-36.3%
CCC(Oc1ccccc1)C(=O)Nc1ccccc1C(=O)N1CCN(C)CC1 (stereo not drawn)	0.0528%
O=C(N/N=C\c1ccc(O)c([N+](=O)[O-])c1)C1COc2ccccc2O1 (stereo not drawn)	-4.56%
Cc1ccc(CNC(=O)CCC2CCCN(Cc3c(C)nn(C(C)C)c3C)C2)o1 (stereo not drawn)	-16.6%
CCn1c(/N=C/c2ccccc2NS(=O)(=O)c2ccc(C)cc2)nc2ccccc21	-19.8%
Cc1ccc(S(=O)(=O)N(C)CCCC(=O)Nc2cccc3ccccc23)cc1	-28.1%
COCCN(Cc1cc2cc3c(cc2nc1Cl)OCO3)C(=O)c1ccc(C)cc1	-53.2%
CC(C)CC1(C)N=C(c2ccccc2)C(=S)N1 (stereo not drawn)	8.32%
COc1cccc(CC2(CO)CCCN(Cc3sc(N4CCCC4)nc3Cl)C2)c1 (stereo not drawn)	-27.2%
C/C(=N/NC(=O)c1ccc2c(c1)OCO2)c1ccc(NC(=O)c2ccc(F)cc2)cc1	9.33%
COC(=O)CCC(=O)OC1(C)C(=O)C=C2C=C(C3CC3)N(C(CO)CO)C=C2C1=O (stereo not drawn)	5.72%

Compound	hERG current change (%, negative = inhibition) at 10uM
COC(=O)c1cc(NC(=O)c2nccnc2C(=O)O)cc(C(=O)OC)c1	13.8%
CCC1CCC2(CC1)NC(CO)(CO)CO2 (stereo not drawn)	8.52%
Cn1c(CN2CCOCC2)nc2cc(NC(=O)c3ccccc3Cl)ccc21	-10.4%
COc1ccc(CC(=O)N(C)CC(=O)Nc2ccccc2SC)cc1	8.56%
O=C(C/C=N/OCc1ccc(Cl)cc1Cl)c1ccccc1	-6.79%
C/C(=N\N1C(C)CCCC1C)c1ccccc1O (stereo not drawn)	14.1%
Cc1cc2c(n1-c1ccc(Br)cc1)CC(C)(C)CC2=O	-33.5%
O=C1C2ON(c3ccccc3)C(c3cccnc3)C2C(=O)N1Cc1ccccc1 (stereo not drawn)	-50.8%
CCCC(=O)N(CCN1CCOCC1)c1nc2c(OC)ccc(OC)c2s1.Cl	-15.5%
CCc1ccc(NC(=O)C2CCN(C(=O)[C@@H]3Cc4ccccc4CN3)CC2)cc1	-59.5%
O=C(C1=C(O)C(=O)N(c2ncccn2)C1c1cccs1)c1ccco1 (stereo not drawn)	14.3%
COc1ccccc1N(CC(=O)Nc1ccc(F)c(F)c1)S(C)(=O)=O	-1.01%
CCOc1cc(C=O)cc(Br)c1OCC(N)=O	2.71%
Cn1cc(CN2CCC(n3nccc3NC(=O)c3ccccc3Cl)CC2)c2ccccc21	-68.6%
Cc1ccc2nc(-c3ccc(-c4ccccn4)s3)cn2c1	-1.76%
Cc1cc(C)cc(N=c2c([N+](=O)[O-])nn(-c3cccc(Cl)c3)n2O)c1	-6.03%
COc1ccc(N2CCN(C(=O)COC(=O)CCc3ccccc3)CC2)cc1	-0.829%
O=C1Nc2ccc(Br)cc2C12NNc1ccccc1O2 (stereo not drawn)	23.9%
Cc1cc(C)nc(SC2CCCCC2NS(=O)(=O)c2ccc(Cl)cc2)n1 (stereo not drawn)	-14.7%
N/C(=N\OC(=O)c1ccc2ccccc2c1)c1ccccn1	28.3%
COc1ccc(-n2c(CNCCc3ccc(C)cc3)nc3ccccc3c2=O)cc1	-32.8%
CCOC(=O)N1CCC(NC(=O)CC(NS(=O)(=O)c2ccc(C)cc2)c2ccco2)CC1 (stereo not drawn)	-7.75%
COc1ccc(N2CCN(C3CCCN(Cc4ccccc4OCCO)C3)CC2)cc1 (stereo not drawn)	-24.1%
CC(=O)c1cc(Cl)ccc1OCc1cccc(S(=O)(=O)N2CCOCC2)c1	-68.9%
CCCN1CCN(CCCNC(=O)Cn2ncc3c4ccccc4n(C)c3c2=O)CC1	-56.6%
COC(=O)c1ccc(CN(c2ccccn2)S(=O)(=O)c2ccccc2)cc1	14.1%

Compound	hERG current change (%, negative = inhibition) at 10uM
CC(=O)N1N=C2C3CCN(CC3)C2C1c1ccc(Br)cc1 (stereo not drawn)	4.62%
COc1ccc(CNC(=O)C/C(C)=N/NC(=O)COc2ccc(Br)cc2)cc1	-33.3%
CN1CCN(c2cn[nH]c(=O)c2Cl)CC1	15.4%
COc1ccc(C(=O)NCCCc2nc3ccccc3n2Cc2ccccc2C)cc1OC	-55.4%
Cc1cccc(N2CC(C(=O)O)CC2=O)c1 (stereo not drawn)	-15.2%
O=C(COC(=O)c1cn(-c2ccccc2)nc1-c1cccnc1)NC1CC1	-0.964%
O=C(CN(Cc1ccco1)C(=O)c1cc(=O)[nH]c2ccccc12)Nc1ccccc1Br	-53.5%
O=C1C2C3CCCC3=C3CCCC3C2C(=O)N1c1ccccc1 (stereo not drawn)	1.8%
CC(C)(C)n1nnnc1C(c1cccnc1)N1CCN(c2cccc(C(F)(F)F)c2)CC1.Cl (stereo not drawn)	-53.3%
CCCOC(=O)c1cccc(NC(=O)c2cccnc2)c1	-39.7%
O=C1OC(CO)CN1Cc1ccccc1 (stereo not drawn)	12.3%
Cc1cc(N2CCOCC2)n2nc(C)c(-c3ccc(Cl)cc3)c2n1	8.58%
CCOC(=O)N1CCc2c(sc(NC(=O)CN3CCOCC3)c2C#N)C1	-1.09%
CN(C)S(=O)(=O)c1ccc(N2CCCC2)c(C(=O)NNC(=O)c2ccc(F)cc2)c1	15.5%
O=C(NC1CCCCCCC1)C1CCN(S(=O)(=O)N2CCCC2)CC1	-2.62%
COc1cccc(NC(=O)N(Cc2cc3cc(C)cc(C)c3[nH]c2=O)CC2COCCO2)c1 (stereo not drawn)	4.85%
O=C(c1ccc2nc3ccc(Cl)cc3c(=O)n2c1)N1CCOCC1	-55.3%
COc1ccc(OC)c(CN2CCN(C(=O)c3cccc(S(=O)(=O)Nc4ccccc4OC)c3)CC2)c1	-38.2%
Cc1ccc(NC(=O)NC(=O)CN2CCC(C(N)=O)CC2)c(C)c1	12%
O=C(COC(=O)Cc1ccc(Br)cc1)Nc1c(F)c(F)c(F)c(F)c1F	13.4%
Cc1cc(Br)cc(C)c1NC(=O)c1ccc(C#N)cc1F	-21.2%
COc1ccc(CNC(=S)NCc2ccc(F)cc2)cc1OC	-0.604%
CC(=O)N1c2ccc(S(=O)(=O)N(C)c3cc(C)ccc3C)cc2CC1C (stereo not drawn)	-8.67%
Cc1nc(CN(C)C(=O)c2ccccc2OC2CCN(S(C)(=O)=O)CC2)cs1	3.35%
COc1ccc(C(=O)NC2CC2)cc1OC1CCN(Cc2ccccc2)CC1	-81.6%
O=C(Cc1ccc(Br)cc1)OCC(=O)c1ccc2c(c1)OCCO2	13.1%
